# Compound activity as filed in PubChem BioAssay.
# T cruzi growth-1: blocks T. cruzi growth in NIH3T3 culture | T. cruzi beta-gal in NIH3T3, GalScreen luminescence, 90 h | AID 624255 | 77,000 tested, 5.9% active | inhibition, % at 8.34 µM;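 active = mean inhibition above about 93%, with at least 55% of replicates each passing it, limit read from the data, passing the limit was not always enough; inconclusive = only one of those two conditions holds; inactive = neither condition holds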
# C diff growth: inhibitors of Clostridium difficile growth | Clostridium difficile clinical isolate growth, OD600, 24 h; stronger effect = lower value | growth activity, negative = inhibition, % at 16 µg/mL (by protocol) | 86,000 tested, 0.25% active | AID 1259249;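 active = mean growth activity at or below -80% and every replicate also at or below -80%; inconclusive = mean at or below -80% but some replicate above -80%; inactive = mean growth activity above -80%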;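 also: 0% = DMSO wells and -100% = levofloxacin 16 µg/mL wells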
# Pf Dd2 growth: inhibitors of Plasmodium falciparum Dd2 growth | P. falciparum Dd2 growth, SYBR Green, 72 h; stronger effect = lower value | activity change, % at 10 µM | 94,000 tested, 2.3% active | AID 1159554; in the data active = activity change below about -80%; inconclusive = no clear call, values can overlap the other calls
# T cruzi growth-2: inhibitors of T. cruzi proliferation; shares compounds with T cruzi growth-1; T. cruzi beta-gal in NIH3T3, GalScreen luminescence, 90 h; inhibition, % at 8.35 µM; 5,600 tested, 72% active; AID 651739;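 active = mean replicate inhibition above about 95% and at least 55% of replicates individually reaching it, limit read from the data; inconclusive = only one of the two criteria is met; inactive = neither criterion is met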
# T cruzi growth-3: blocks T. cruzi growth in NIH3T3 host cells. shares compounds with T cruzi growth-1. T. cruzi beta-gal in NIH3T3, GalScreen luminescence, 90 h. inhibition, % at 2.09 µM. 5,600 tested, 21% active. AID 651740;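 active = mean inhibition above about 95%, with at least 55% of replicates also reaching it, limit read from the data; inconclusive = meets just one of the two conditions; inactive = meets neither condition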;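 also: plate controls were neutral control median for no effect and positive control median for full effect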
# NIH3T3 tox: NIH/3T3 (mouse) viability loss; shares compounds with T cruzi growth-1; NIH/3T3 viability, CellTiter-Glo ATP luminescence, 90 h; cytotoxicity (signal decrease), % at 8.35 µM; 5,600 tested, 14% active; AID 651742;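 active = mean signal decrease across replicates above about 35% based on untreated-well scatter, with enough replicates individually passing, limit read from the data; inconclusive = no rule stated though some were filed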;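 also: 0% = median of neutral control wells and 100% = median of positive control wells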
# 3T3 cytotox 2: cytotoxicity in mouse NIH/3T3 fibroblasts; NIH/3T3 viability, CellTiter-Glo ATP luminescence, 90 h; inhibition, % at 24.9 µM; 5,600 tested, 56% active; shares compounds with T cruzi growth-1;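 active = mean loss of cell viability signal at or above a set limit, and enough replicates individually reaching it; inconclusive = meets only the mean limit or only the replicate share; inactive = meets neither condition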;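 also: 0% = median of neutral control wells and 100% = median of positive control wells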
# An asterisk follows results filed as active; ? = inconclusive; · = no result shown. Rows were chosen to be rich in hits. Some 6.7% of all compounds tested hit in one or more screens of this group.
SMILES,T cruzi growth-1,C diff growth,Pf Dd2 growth,T cruzi growth-2,T cruzi growth-3,NIH3T3 tox,3T3 cytotox 2
C[C@@H]1CN([C@@H](C)CO)C(=O)c2cc(NC(=O)Nc3ccc(F)cc3)ccc2O[C@@H](C)CCCCO[C@@H]1CN(C)CC1CCCCC1,117*,1,?,99*,43,?,103*
C[C@@H]1CCCCO[C@H](CN(C)Cc2ccc(C(F)(F)F)cc2)[C@H](C)CN([C@@H](C)CO)C(=O)c2cc(NC(=O)Nc3ccc4c(c3)OCO4)ccc2O1,83,·,-80,·,·,·,·
C[C@@H]1CN([C@@H](C)CO)C(=O)Cc2cc(NS(=O)(=O)c3ccc(F)cc3)ccc2O[C@@H]1CN(C)Cc1ccc2c(c1)OCO2,86,-11,0,·,·,·,·
CCC(=O)NC[C@H]1N[C@H](CO)[C@@H]1c1ccc(-c2ccccc2F)cc1,·,-6,-2,·,·,·,·
COc1ccc(NC(=O)N(C)C[C@H]2Oc3c(NC(=O)c4ccc(-c5nccs5)cc4)cccc3C(=O)N([C@@H](C)CO)C[C@@H]2C)cc1,-79,-3,2,·,·,·,·
C[C@@H]1CCCCO[C@H](CN(C)S(=O)(=O)c2cccs2)[C@H](C)CN([C@@H](C)CO)C(=O)c2cc(NC(=O)Nc3ccc(C(F)(F)F)cc3)ccc2O1,?,0,-74,104*,113*,9,4
C[C@H]1CCCCO[C@H](CN(C)Cc2ccc3c(c2)OCO3)[C@@H](C)CN([C@@H](C)CO)C(=O)c2cc(NS(=O)(=O)c3ccc(F)cc3)ccc2O1,58,·,-39,·,·,·,·
CN1c2ccc(-c3ccccc3F)cc2[C@@H]2[C@@H](CCN2C(=O)Cc2ccccn2)[C@@H]1CO,104*,-3,-49,101*,40,6,17
CC(C)CC#Cc1cnc2c(c1)C(=O)N([C@@H](C)CO)C[C@H](C)[C@@H](CN(C)S(C)(=O)=O)O2,23,-5,33,·,·,·,·
COc1ccc(CN(C)C[C@@H]2Oc3ccc(NC(=O)Nc4cccc5ccccc45)cc3C(=O)N([C@@H](C)CO)C[C@H]2C)cc1,52,-8,13,·,·,·,·
CCCC#Cc1ccc2c(c1)O[C@@H](CN(C)C(=O)c1ccccc1F)[C@H](C)CN([C@@H](C)CO)S2(=O)=O,112*,6,-81*,104*,77,32,85*
COc1ccc(S(=O)(=O)N(C)C[C@@H]2Oc3ccc(NC(=O)Cc4cn(C)c5ccccc45)cc3C(=O)N([C@H](C)CO)C[C@@H]2C)cc1,101*,-6,-85*,97*,20,10,63*
C[C@H](CO)N1C[C@H](C)[C@@H](CN(C)C(=O)c2ccccc2F)Oc2ncc(C#Cc3cccc(F)c3)cc2C1=O,99*,0,-87*,103*,36,-11,-10
O=C(c1ccncc1)N1CCCCN2[C@@H](CO)[C@H](c3ccc(C#Cc4ccccn4)cc3)[C@@H]2C1,105*,4,-4,?,15,2,3
C[C@@H]1CN([C@@H](C)CO)C(=O)c2cc(NC(=O)Nc3ccc4c(c3)OCO4)ccc2O[C@H]1CN(C)Cc1ccc(-c2ccccc2)cc1,96*,12,-27,102*,91,32,82*
CC(=O)Nc1ccc2c(c1)C(=O)N(C)[C@@H]1CC[C@@H](CC(=O)NCCCN3CCOCC3)O[C@H]1CO2,7,-5,23,·,·,·,·
C[C@H]1CN([C@@H](C)CO)C(=O)c2cccc(NS(=O)(=O)c3ccc(F)cc3)c2O[C@H]1CN(C)Cc1ccncc1,7,-8,10,·,·,·,·
O=S(=O)(Cc1ccccc1)N1CCCCN2[C@H](C1)[C@@H](c1ccc(-c3cncnc3)cc1)[C@@H]2CO,?,-4,-10,96*,17,8,17
C[C@H]1CCCCO[C@@H](CN(C)S(=O)(=O)c2cn(C)cn2)[C@@H](C)CN([C@@H](C)CO)C(=O)c2cc(NC(=O)Nc3ccc(C(F)(F)F)cc3)ccc2O1,27,·,-71,·,·,·,·
COc1ccc(S(=O)(=O)Nc2ccc3c(c2)C(=O)N([C@@H](C)CO)C[C@H](C)[C@@H](CN(C)Cc2ccc(C(F)(F)F)cc2)OCCCC[C@H](C)O3)cc1,89,14,-44,·,·,·,·
COCC(=O)Nc1ccc2c(c1)C(=O)N(C)[C@@H]1CC[C@@H](CC(=O)O)O[C@H]1CO2,10,-5,-3,·,·,·,·
Cc1ccc(S(=O)(=O)Nc2ccc3c(c2)C(=O)N([C@@H](C)CO)C[C@@H](C)[C@@H](CN(C)C(=O)NC2CCCCC2)OCCCC[C@@H](C)O3)cc1,101*,-3,-11,99*,71,-21,31
O=C(c1cnccn1)N1CC[C@@H]2[C@H]1c1cc(-c3ccccc3F)ccc1N[C@@H]2CO,100*,-7,-22,107*,28,20,44*
COc1ccc(NC(=O)N(C)C[C@@H]2OCCCC[C@H](C)Oc3ccc(NC(=O)Nc4ccc(C(F)(F)F)cc4)cc3C(=O)N([C@H](C)CO)C[C@@H]2C)cc1,74,2,81,·,·,·,·
Cc1ccc(S(=O)(=O)N[C@@H]2CC[C@@H](CC(=O)NCc3ccccc3F)O[C@@H]2CO)cc1,24,4,-9,·,·,·,·
SMILES,T cruzi growth-1,C diff growth,Pf Dd2 growth,T cruzi growth-2,T cruzi growth-3,NIH3T3 tox,3T3 cytotox 2
O=S(=O)(c1cccs1)N1CCCCN2[C@H](C1)[C@H](c1ccc(C3=CCCC3)cc1)[C@@H]2CO,76,-1,15,·,·,·,·
C[C@@H]1CN([C@H](C)CO)C(=O)c2cc(C#CCc3ccccc3)cnc2O[C@@H]1CN(C)Cc1cccc(F)c1,-5,·,-33,·,·,·,·
O=C(C[C@@H]1CC[C@@H]2[C@H](COC[C@@H](O)CN2CCC(F)(F)F)O1)NCC1CC1,26,·,11,·,·,·,·
O=C(Nc1cccc(F)c1)N[C@H]1CC[C@@H](CCn2cc(Cc3ccccc3)nn2)O[C@H]1CO,-105,-3,0,·,·,·,·
Cc1ccc(S(=O)(=O)Nc2ccc3c(c2)C(=O)N([C@H](C)CO)C[C@@H](C)[C@@H](CN(C)C(=O)c2ccncc2)OCCCC[C@H](C)O3)cc1,61,·,13,·,·,·,·
C[C@H](CO)N1C[C@H](C)[C@H](CN(C)Cc2ccc3c(c2)OCO3)OCCCC[C@H](C)Oc2ccc(NC(=O)c3ccncc3)cc2C1=O,62,2,-18,·,·,·,·
Cc1cccc(S(=O)(=O)N(C)C[C@@H]2OCc3ccccc3-c3c(n(C)c4ccccc34)C(=O)N([C@H](C)CO)C[C@@H]2C)c1,?,·,-86*,99*,106*,25,78*
COc1cccc(C#Cc2ccc([C@@H]3[C@@H](C#N)N(C(=O)C4CCC4)[C@@H]3CO)cc2)c1,102*,15,-29,109*,61,23,10
O=C(c1cccc(F)c1)N1CCCCN2[C@H](C1)[C@@H](c1ccc(C#CC3(O)CCCC3)cc1)[C@@H]2CO,7,9,6,·,·,·,·
Cc1ccc(S(=O)(=O)N(C)C[C@H]2Oc3ccc(NC(=O)Nc4ccccc4)cc3C(=O)N([C@H](C)CO)C[C@H]2C)cc1,·,2,0,·,·,·,·
Cc1noc(C)c1S(=O)(=O)Nc1ccc2c(c1)C(=O)N([C@H](C)CO)C[C@@H](C)[C@H](CN(C)C(=O)Nc1ccc(F)cc1)O2,1,·,24,·,·,·,·
COc1ccccc1-c1ccc2c(c1)O[C@@H](CN(C)S(=O)(=O)c1ccccc1)[C@@H](C)CN([C@@H](C)CO)S2(=O)=O,80*,2,-76,101*,99*,?,42*
CN1C(=O)c2cc(NC(=O)Cc3cccs3)ccc2OC[C@@H]2O[C@@H](CC(=O)N[C@H]3CCN(Cc4ccccc4)C3)CC[C@@H]21,?,-2,·,89,85,-18,4
